# Screening results from PubChem.
# The sample as a whole holds a higher share of hits than the screen did.
# mHTT CaM bind = mutant huntingtin-calmodulin interaction inhibitors – biochemical, AlphaScreen, primary screen; inhibition, % at 15 µM; actives 3.6% (n = 190,000); AlphaScreen His-mHTT/GST-CaM binding, luminescence;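 note: 0% = both proteins with DMSO and 100% = one protein alone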
# Pf apPOL block = Pf-apPOL inhibitors, biochemical, fluorescence. actives 0.25% (n = 210,000). Plasmodium falciparum apicoplast DNA polymerase (apPOL). Recombinant Pf-apPOL, molecular beacon fluorescence, 1.5 h. inhibition, % at 10 µM. AID 1794808, 2022
# The depositor's hits bear a star; i = inactive; . = no result shown; + = active, no number; ! = a repeat was not active. Cut-off read from the data, not from the text of the source: active = inhibition above about 50%; inactive = the rest.
SMILES,mHTT CaM bind,Pf apPOL block
CN(Cc1ccccc1)c1ncnc(N)c1[N+](=O)[O-],9,92*!
O=c1oc2c(-c3cccc(C(F)(F)F)c3)cc(O)cc2s1,40,1
Nc1cc(C(=O)c2ccc(O)c(N)c2)ccc1O,17,-8
CC(C)c1ccc(-n2ccnc(NC(=O)Nc3ccccc3)c2=O)cc1,0,0
Cc1ccc(-n2nc3c(c2NC(=O)c2cccc([N+](=O)[O-])c2)CSC3)c(C)c1,0,-5
COc1ccc(CNC(=O)C2CC(=O)N(CCc3c[nH]c4ccc(F)cc34)C2)cc1 (stereo unspecified),18,-4
COc1cccc(C2=NC(C(C)C)NC(c3cc(Cl)ccc3O)C2)c1 (stereo unspecified),52*,-6
O=C(Nc1nccs1)c1cn(-c2ccccc2)nc1-c1cccnc1,11,3
O=C(Nc1cccc(Cl)c1)c1cc([N+](=O)[O-])ccc1NCCO,94*,1
Cn1c(=O)[nH]c(=O)c2c1nc(N1CCOCC1)n2CC(O)COc1ccc(Cl)cc1Cl (stereo unspecified),-3,-5
Cc1cc(C)nc(SCCCCSc2nc(C)cc(C)n2)n1,-7,-6
Cn1c(=O)cc2c3c(c(N4CCCCC4)ccc31)C(=O)c1ccccc1-2,55*,-9
Cc1ccnc(NC(=O)c2ccc(C(=O)Nc3cc(C)ccn3)cc2)c1,7,4
O=C(NCc1cc(-c2ccco2)on1)c1ccc(F)c(F)c1,-4,1
O=[N+]([O-])c1cccc(-c2ccc(CN3CCN(c4ccccc4)CC3)o2)c1,56*,-1
COc1ccccc1CN1COc2ccc3c(c2C1)OC(=Cc1cccnc1)C3=O,3,-10
c1cn(CCCNc2ncnc3nc[nH]c23)cn1,4,3
COc1ccc(C)cc1C1=C/C(=C\c2ccc(C)o2)C(=O)O1,61*,3
COc1ccc(Cl)cc1Nc1nc(-c2ccncc2)cs1,-2,-3
CN1C(=O)Cc2cc(Br)ccc21,-3,.
Cc1[nH]c2ccccc2c1C(C[N+](=O)[O-])c1ccc2c(c1)OCO2 (stereo unspecified),75*,4
N#Cc1ccnc(Oc2ccc(F)cc2F)c1,-8,.
CC(C)(C)c1ccc(OCC(O)CN2CCCC2)c(C(C)(C)C)c1 (stereo unspecified),33,2
Cc1cc(N2CCN(C)CC2)nc2ccc(NC(=O)/C=C/c3ccccc3Cl)cc12,93*,4
CN(CC#N)C(=O)c1ccc2c(c1)nnn2C1CCCCC1,0,-5
SMILES,mHTT CaM bind,Pf apPOL block
Cc1ccc(Cn2c(=O)cc(C(=O)N3CCC4(CC3)OCCO4)c3ccccc32)cc1,59*,1
Cc1cccc(COC[C@H](Cc2ccccc2)N2CCN(C(=O)c3cc(Cl)cc(Cl)c3)CCC2=O)c1,0,-2
O=C(c1ccsc1)N1CCN(c2[nH]ncc2-c2ccccc2)CC1,63*,-2
COc1cc(/C=C2\C(=O)Nc3ccc(F)cc32)cc(OC)c1OC,16,-7
Nc1ccc2nc(-c3ccccc3Br)[nH]c2c1,57*,8
CC(=O)c1sc2nc(SCC=Cc3ccccc3)[nH]c(=O)c2c1C,-15,-7
CC(C)N=C(NS(=O)(=O)c1ccccc1)c1ccccc1,-6,0
O=[N+]([O-])c1cc(O)c2ncccc2c1,100*,-186
CC1(C)Oc2ccccc2C2CC(c3cccs3)=NN21 (stereo unspecified),50,-5
CC(=O)Nc1nc(-c2ccc(C)cc2)c(-c2ccccc2)s1,34,0
COc1cccc(Oc2coc3cc(OC(=O)C(C)C)ccc3c2=O)c1,31,-6
COc1cc(Cl)c(NC(=O)C2CCCN(c3nccc4sccc34)C2)c(OC)c1 (stereo unspecified),60*,3
O=C(NCC1CCCO1)C(=O)NCC1COC2(CCCC2)O1 (stereo unspecified),-7,-5
COc1ccc(C(=O)NC2(c3nc(C)no3)CCCCC2)cc1F,-8,-1
CC1CCN(c2ncc3c(n2)CCN(Cc2ccc(Br)cc2)C3)CC1,54*,-7
CCOC(=O)c1ccc(-n2c(C)ccc2C)cc1,.,-6
C=CCc1ccccc1OCC(O)CN1CCN(C)CC1 (stereo unspecified),-4,-1
O=C1c2[nH]nc(-c3ccccc3)c2C(c2ccccc2)N1c1ccccc1 (stereo unspecified),37,-9
O=C(Nc1ccccc1C(=O)N1CCCC1)c1ccc(CSc2ccccc2)cc1,-13,3
CCOc1cc(/C=C2\C(=O)Nc3ccc(Br)cc32)cc(Cl)c1O,100*,0
